LMNA splice mod: LMNA splicing modulation; HeLa LMNA splicing GFP/RFP minigene ratio, 48 h; Potency, µM (titrated, usually from 46.1 µM), actives largely listed as inhibitors; actives 0.01% (n = 200,000); AID 1487; active = well fitted inhibition curve with a large enough effect in the signal ratio, with a control signal flat, not every such curve was filed as active; inconclusive = small, poorly fitted or top-dose-only effect, or effect the other way, or a change in a side signal; the % refers to the signal ratio
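Read-out is the ratio of GFP to DsRed2 object intensity, acquired by 488 nm laser-scanning cytometry on HeLa lamin A-EGFP minigene reporter cells. Compound incubation 48 hrs at 37 °C in Opti-MEM with 2% FBS; DMSO 0.5% final.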
HTT aggregate: inhibitors of mutant huntingtin aggregate formation in PC12 cells; PC12 HttQ103-GFP aggregates, Acumen cytometry, 40 h; actives 1.1% (n = 220,000); Potency, µM (series often up to 46.1 µM), usual class: inhibitors; active = well fitted curve in the direction sought with a large enough effect; inconclusive = small, poorly fitted or top-dose-only effect, or another doubt; inactive = no such curve, though single readings can be large; an effect the other way counts as inactive or inconclusive; also: nearly all actives have a fitted effect of over 60% in size
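Huntingtin Q103 exon 1–GFP aggregates in induced PC12 cells (100 nM tebufenozide) were quantified by cytometry from lysates, with compounds dosed in titration.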
HTT ATP protect: cytoprotection in Huntington HTT-Q103 PC12 cell model; PC12 HTT-Q103 induced, cytoprotection, ATP luminescence, 40 h; Potency, µM (series often up to 56.4 µM), usual class: activators; actives 0.14% (n = 230,000); active = well fitted curve in the direction sought with a large enough effect; inconclusive = small, poorly fitted or top-dose-only effect, or another doubt; inactive = no such curve, though single readings can be large; an effect the other way counts as inactive or inconclusive; also: nearly all actives have a fitted effect of over 45% in size
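Readout: ATPlite luminescence (ATP level). Model: stable PC12, inducible Htt exon1 Q103-GFP. Inducer: tebufenozide, 100 nM final. Compounds: dose series. No G418 in medium.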
HPGD inh: blocks human HPGD enzyme activity. purified HPGD, NADH fluorescence kinetic, PGE2 substrate. P15428. Potency, µM, usual class: inhibitors. AID 894. actives 4.3% (n = 150,000)
Target sequence (P15428 whole entry, looked up): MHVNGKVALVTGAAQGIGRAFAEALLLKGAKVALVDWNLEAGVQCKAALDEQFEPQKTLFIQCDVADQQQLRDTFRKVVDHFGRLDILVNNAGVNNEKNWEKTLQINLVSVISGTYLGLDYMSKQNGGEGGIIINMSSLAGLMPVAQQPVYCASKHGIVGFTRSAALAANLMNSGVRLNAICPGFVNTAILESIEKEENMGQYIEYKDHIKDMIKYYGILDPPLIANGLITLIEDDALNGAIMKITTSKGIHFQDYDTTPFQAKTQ
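NADH formation kinetics: reaction with 30 uM PGE2 and 1 mM NAD+ (final), 20 nM enzyme, Tris-HCl pH 8 with Tween 20, after 15 min compound preincubation at room temperature. Fluorescence change, last versus first of five reads.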
ALDH1A1 block: inhibitors of human aldehyde dehydrogenase 1A1; Purified ALDH1A1, NADH fluorescence, propionaldehyde substrate; Potency, µM (series often up to 75.3 µM), most hits filed as inhibitors; actives 7.3% (n = 220,000); AID 1030
Target sequence (P00352 whole entry, looked up): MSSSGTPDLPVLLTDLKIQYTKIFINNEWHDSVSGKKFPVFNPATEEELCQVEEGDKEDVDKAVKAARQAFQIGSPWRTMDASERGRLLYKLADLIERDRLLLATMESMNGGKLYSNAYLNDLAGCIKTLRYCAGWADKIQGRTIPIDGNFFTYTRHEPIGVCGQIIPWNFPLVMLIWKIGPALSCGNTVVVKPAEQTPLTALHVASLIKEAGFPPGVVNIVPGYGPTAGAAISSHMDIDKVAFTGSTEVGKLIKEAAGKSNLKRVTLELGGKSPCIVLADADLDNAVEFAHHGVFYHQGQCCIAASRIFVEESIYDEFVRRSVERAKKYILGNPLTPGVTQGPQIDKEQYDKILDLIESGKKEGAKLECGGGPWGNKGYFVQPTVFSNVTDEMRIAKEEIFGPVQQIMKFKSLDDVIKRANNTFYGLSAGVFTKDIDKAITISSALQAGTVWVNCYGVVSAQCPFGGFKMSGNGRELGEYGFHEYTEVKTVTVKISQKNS
Of the large screens only hits and unclear results are named; the others gave an inactive call. Sampled rows, rich in hits. Any-hit rate of the full collection: about 8.8%. Unless noted, calls follow the shape of the dose curve; as a rule, active = well fitted inhibition curve with a large enough effect (not every such curve was filed as active); inconclusive = small, poorly fitted or top-dose-only effect, or another doubt; inactive = no such curve, though single readings can be large or run the other way.

CCOc1ccc(CNS(=O)(=O)c2cc3c(cc2C)NC(=O)CO3)cc1	none (no result: HTT aggregate, HTT ATP protect, HPGD inh, ALDH1A1 block)
c1cnc2c(c1)ccc1cccnc12	LMNA splice mod inconclusive, HTT aggregate 7.9µM
CCCCCn1c(N2CCN(c3cccc(Cl)c3)CC2)nc2c1c(=O)[nH]c(=O)n2C	none
CC(SCc1ccccc1)C(=O)N/N=C/c1cccs1 (stereo unspecified)	none
CC(=O)N1c2ccc(S(=O)(=O)N3CCCCCC3)cc2CC1C(=O)NC(C)C (stereo unspecified)	none (no result: HTT aggregate, HTT ATP protect, HPGD inh, ALDH1A1 block)
C=C(C)C1CC=C(C)/C(=N/NC(=S)Nc2ccccc2)C1 (stereo unspecified)	LMNA splice mod inconclusive, ALDH1A1 block 35µM (no result: HTT ATP protect)
CC(C(=O)O)N1C(=O)/C(=C/C=C/c2ccco2)SC1=S (stereo unspecified)	HPGD inh 16µM
CN(C)N1C(=O)CC(N2CCCC2)C1=O (stereo unspecified)	ALDH1A1 block 22.4µM (no result: LMNA splice mod, HPGD inh)
CCN(CC)C(NC(=O)Cc1ccccc1)C(Cl)(Cl)Cl (stereo unspecified)	HPGD inh 14.1µM, ALDH1A1 block inconclusive
Br/C(=N\Nc1nn[nH]n1)c1ccncc1	none (no result: LMNA splice mod, HTT aggregate)
CC(=O)c1ccccc1NCC(=O)Nc1ccc(C)cc1	ALDH1A1 block 12.6µM (no result: LMNA splice mod, HPGD inh)
O=C(NCc1ccco1)C1CCC(CNS(=O)(=O)c2cccc3cccnc23)CC1 (stereo unspecified)	HPGD inh 20µM, ALDH1A1 block 13µM
COc1ccc(NC(=O)C(OC)c2ccccc2)cc1Cl (stereo unspecified)	LMNA splice mod inconclusive, ALDH1A1 block 13µM
C=CCN(C(=O)CSc1nc2[nH]ncc2c(=O)n1-c1ccccc1OC)c1ccccc1	LMNA splice mod inconclusive, ALDH1A1 block 12.6µM
CC1(C)CC(=O)C(Sc2ccccc2[N+](=O)[O-])=C(O)C1	LMNA splice mod inconclusive, HPGD inh inconclusive, ALDH1A1 block 7.1µM (no result: HTT ATP protect)
CCCN1C(=O)SC(CC(=O)Nc2ccc(C)cc2)C1=O (stereo unspecified)	ALDH1A1 block 22.4µM
CC(C)Nc1ncnc2c1cnn2-c1ccccc1	LMNA splice mod inconclusive, HPGD inh inconclusive, ALDH1A1 block inconclusive
CCOC(=O)CCSc1nc(C)c2cc(C)ccc2n1	HPGD inh 20µM
Cc1c(C(=O)NCc2ccc3c(c2)cc(C)n3C)cccc1[N+](=O)[O-]	HPGD inh 1.78µM (no result: HTT ATP protect)
CC(C(=O)NC1CCCC1)N1CCN(Cc2ccccc2)CC1 (stereo unspecified)	ALDH1A1 block 3.5µM (no result: LMNA splice mod, HPGD inh)
COc1ccccc1CNc1ncncc1-c1ccc(N(C)C)cc1	LMNA splice mod inconclusive, HPGD inh inconclusive, ALDH1A1 block inconclusive (no result: HTT aggregate)
O=C(NNc1c2ccccc2nc2ccccc12)c1ccc(O)cc1O	HTT aggregate 10µM
Cc1nc2nc(-c3cccnc3)[nH]n2c(=O)c1C	ALDH1A1 block 17.8µM
CO/N=C/NC(=O)c1ccc([N+](=O)[O-])c(CS(=O)(=O)c2ccc(Cl)cc2)c1	none
CC(=O)NC(NC(=S)Nc1ccc(S(N)(=O)=O)cc1)C(Cl)(Cl)Cl (stereo unspecified)	none (no result: LMNA splice mod, HPGD inh, ALDH1A1 block)
O=C1C(Nc2ccccc2)=CC(=O)c2ncccc21	ALDH1A1 block 15.8µM (no result: LMNA splice mod, HTT aggregate, HPGD inh)
COc1ccc(C(=O)N[C@H](C(=O)OCc2cc(=O)oc3cc(C)ccc23)C(C)C)cc1	HTT aggregate inconclusive, ALDH1A1 block 11.2µM
COc1nc(N/N=C/c2cc3c(cc2Br)OCO3)nc(N2CCOCC2)n1	ALDH1A1 block 7.94µM (no result: HPGD inh)
COc1ccc(C(=O)CCNc2ccc(C)c(Cl)c2)cc1	ALDH1A1 block 3.2µM
COC(=O)CC1C(C)(C)C(O)C2CC3=C4C=C(OC)OC(c5ccoc5)[C@]4(C)CCC3[C@@]1(C)C2=O (stereo partly specified)	none (no result: LMNA splice mod, HTT aggregate)
COC(=O)c1c(NC(=O)c2ccccc2)sc(C(=O)c2ccccc2)c1C	LMNA splice mod inconclusive, HTT aggregate inconclusive, ALDH1A1 block 14.1µM
Cc1ccc(C)c(Cn2c(O)c(N=NC(=S)Nc3ccccc3F)c3ccccc32)c1	ALDH1A1 block 13µM (no result: LMNA splice mod, HPGD inh)
[O-][n+]1onc2c1CCC(=N/O)/C2=N\Nc1ccccc1	ALDH1A1 block 3.5µM (no result: LMNA splice mod, HPGD inh)
COc1ccc(CCNC[C@H](O)c2ccc(O)cc2)cc1OC	none (no result: LMNA splice mod, HTT aggregate, HPGD inh, ALDH1A1 block)
C/C(CCC(=O)OC[C@@H]1O[C@H](C#Cc2ccccc2)C=C[C@@H]1Oc1ccc(C)cc1)=N/O[C@@H](C)CN1CCCc2nc(C)c(C)cc21	none (no result: LMNA splice mod, HTT aggregate, HPGD inh)
O=C(O)/C=C\C(=O)Nc1ccc(F)c(F)c1F	ALDH1A1 block 22µM (no result: LMNA splice mod, HPGD inh)
CC1(C)S[C@@H]2[C@H](NC(=O)[C@@H](N)c3ccc(O)cc3)C(=O)N2[C@H]1C(=O)O	LMNA splice mod inconclusive, HTT ATP protect inconclusive (no result: HTT aggregate)
C/C(=N/Nc1ccc(C)cc1)C1(C)N(O)C(C)(C)C(c2ccco2)=[N+]1[O-] (stereo unspecified)	ALDH1A1 block 25µM (no result: HPGD inh)
O=S(=O)(NCc1csc(-c2ccccc2)n1)c1ccc(Cl)s1	HPGD inh 17.8µM
COc1cc(NC(=O)NCCn2nnc3cc(S(=O)(=O)N(C)C)ccc32)cc(OC)c1OC	none (no result: HTT aggregate, HTT ATP protect, HPGD inh, ALDH1A1 block)
COc1cccc(NC(=O)CNC(=O)c2ccccc2)c1	none
COc1ccc2c(c1)O[C@H](c1ccc3c(c1)OCO3)[C@@H](OC(=O)N[C@H]1CCCc3ccccc31)C2=O	LMNA splice mod inconclusive, HTT ATP protect inconclusive
CC1=NNC(=O)/C1=C\c1cn(-c2ccccc2)nc1-c1cccs1	LMNA splice mod inconclusive, HTT aggregate inconclusive, HPGD inh 15.8µM, ALDH1A1 block inconclusive
COc1ccc(C(=O)NCCn2cc(SCC(=O)NCc3ccco3)c3ccccc32)cc1	LMNA splice mod inconclusive, ALDH1A1 block 25.1µM
CCCOc1ccc(C(=O)NC(=S)Nc2nc3ccc(C)cc3s2)cc1	none
Cc1cc2ncc(C(=O)Nc3ccsc3C(=O)O)c(C)n2n1	ALDH1A1 block 14.1µM (no result: LMNA splice mod, HPGD inh)
O=C(CCSc1nc(-c2ccco2)cc(C(F)(F)F)n1)N1CCN(c2ccccn2)CC1	LMNA splice mod inconclusive, ALDH1A1 block inconclusive
COc1cccc(CN(CC2CCCO2)C(=O)c2cc3ccccc3oc2=O)c1 (stereo unspecified)	ALDH1A1 block 16µM (no result: HPGD inh)
Cc1ccc(SCC(=O)NN=C2CCN(C)CC2)cc1	ALDH1A1 block inconclusive (no result: LMNA splice mod, HPGD inh)
Cc1c(NC(=S)NC(=O)C(C)(C)C)cccc1[N+](=O)[O-]	ALDH1A1 block inconclusive
COc1ccc([N+](=O)[O-])cc1NC(=S)NC(NC(=O)C(c1ccccc1)c1ccccc1)C(Cl)(Cl)Cl (stereo unspecified)	LMNA splice mod inconclusive, HTT aggregate inconclusive, ALDH1A1 block 20µM

Bioassay records as filed in PubChem BioAssay.
